# Laboratory results from PubChem BioAssay AID1698 (The Scripps Research Institute Molecular Screening Center, 2009).
# This is one part of the list. A number with no mark means an inactive call. Activity calls are given as the source filed them.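 How the source made its calls: active means activation above the solvent-only control wells' mean plus 3 SD (cut at about 11% in these data); inactive means the rest.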
# Target: Neuropeptide Y receptor type 2 (Homo sapiens) (UniProt P49146)
# Assay: NPY-Y2 direct agonists without NPY, counter-screen for NPY-Y1 potentiator project, cell-based, fluorescence (AID 1698);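 further: 0% = DMSO with isoproterenol and 100% = 40 nM NPY maximal response; agonism lowers cAMP so well fluorescence drops in active wells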
# Details: HEK293 Y2-CNGC, membrane potential fluorescence, agonist mode; at 3.6 µM; active compounds read high
# Sequence of Neuropeptide Y receptor type 2 (Homo sapiens) (P49146 whole entry, looked up): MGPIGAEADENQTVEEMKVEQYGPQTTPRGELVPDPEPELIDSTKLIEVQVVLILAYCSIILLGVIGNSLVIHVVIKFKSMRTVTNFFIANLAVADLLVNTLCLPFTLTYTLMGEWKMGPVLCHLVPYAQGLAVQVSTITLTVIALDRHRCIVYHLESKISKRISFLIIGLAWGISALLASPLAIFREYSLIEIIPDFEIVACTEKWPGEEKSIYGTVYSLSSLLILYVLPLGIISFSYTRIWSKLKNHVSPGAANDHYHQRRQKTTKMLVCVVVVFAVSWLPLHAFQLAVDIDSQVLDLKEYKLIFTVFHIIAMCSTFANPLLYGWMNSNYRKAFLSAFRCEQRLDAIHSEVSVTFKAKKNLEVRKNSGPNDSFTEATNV
row,SMILES,activation
1,O=C(Nc1ccc2c(c1)CCC2)c1cccc(S(=O)(=O)Nc2ccccc2Cl)c1,10.3% (active)
2,O=C(Nc1ccccc1C(F)(F)F)c1cc(-c2ccc(O)cc2)on1,-2.58%
3,CCn1c2ccccc2c2cc(NC(=O)Nc3ccc([N+](=O)[O-])cc3C)ccc21,23.4% (active)
4,COC(=O)c1ccc(NC(=O)CN(c2ccc(C)cc2)S(=O)(=O)c2c(C)n[nH]c2C)cc1,47% (active)
5,Cc1ccccc1NCC(=O)N/N=C\c1ccc([N+](=O)[O-])s1,39.5% (active)
6,O=C(c1cccs1)N1CCN(C(=O)N2CCOCC2)CC1,-9.63%
7,CSc1nc(-c2ccco2)nn1C(=O)c1ccccc1Cl,26% (active)
8,CC1=C/C(=N\OS(=O)(=O)c2ccccc2)C=CC1=O,26.8% (active)
9,CC(=O)c1ccc(NC(=O)C2CC(=O)Nc3nc4ccccc4n32)cc1 (stereo unspecified),34.2% (active)
10,COC(=O)c1sc(-c2ccc(C(C)(C)C)cc2)cc1NC(=O)/C=C/C(=O)O,22.8% (active)
11,N#Cc1ccc(C(=O)Nc2nc(-c3cccs3)c(C(=O)C(F)(F)F)s2)cc1,0.24%
12,O=[N+]([O-])c1cc(Cl)cc(/C=N/NC(=S)Nc2cc(S(=O)(=O)N3CCOCC3)ccc2Cl)c1O,63.2% (active)
13,CN1C(=O)c2ccccc2C(C(=O)NCCCN2CCCC2)C1c1c[nH]c2ccccc12 (stereo unspecified),-0.28%
14,Cc1cccc(OCC(O)CN2CCN(CCN3C(=O)c4cccc5cccc(c45)C3=O)CC2)c1C (stereo unspecified),63% (active)
15,O=C1/C(=C/c2coc3ccc(O)cc3c2=O)SC(=S)N1c1ccccc1,15.2% (active)
16,COCCn1nnnc1C(c1ccccc1Cl)N1CCN(c2ccccc2OC)CC1 (stereo unspecified),6.66%
